The subject of one experiment is MCC-13. The experiment is described as follows: qHTS assay to identify novel small-molecules to repurpose for Merkel cell carcinoma treatment (AID 1296009). Also: nearly all actives have a fitted effect of over 60% in size. As to conditions: MCC and control cell lines, CellTiter-Glo viability, 72 h; series mostly up to 46 µM. A digest of the protocol: (§1)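 Cell viability measured by CellTiter-Glo following 72 hr compound treatment at 37 degree celsius, with NPC and MIPE libraries tested in 8- and 11-point concentration series.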
Background: qHTS replaces the single test concentration by a dilution series.

The test system of the next experiment is MCC-26. Described as above. As to conditions: MCC and control cell lines, CellTiter-Glo viability, 72 h; series mostly up to 46 µM. A digest of the protocol: as §1
A general note: ATP-based viability assays read luminescence as a measure of living cells.

For the next experiment, the system named is MKL-1. The experiment is described as above. The following applies: MCC and control cell lines, CellTiter-Glo viability, 72 h; series mostly up to 46 µM. The gist of the method:
as §1

In the next experiment the test system is MKL-2. The experiment is described as above. As to conditions: MCC and control cell lines, CellTiter-Glo viability, 72 h; series mostly up to 46 µM. A digest of the protocol:
as §1

Another experiment concerns UISO. The description is as above. The following applies: MCC and control cell lines, CellTiter-Glo viability, 72 h; series mostly up to 46 µM. The gist of the method:
as §1

For a further experiment, the system named is WaGa. The experiment is described as above. The following applies: MCC and control cell lines, CellTiter-Glo viability, 72 h; series mostly up to 46 µM. The gist of the method: as §1
For the next experiment, the system named is C33A. The experiment can be described thus: Primary qHTS to identify gynecologic anti-cancer compounds using libraries of approved drugs and bioactive compounds (AID 1345084). Also: nearly all actives have a fitted effect of over 55% in size. The following applies: Gynecologic cancer cell panel viability, ATPlite luminescence, 48 h; series mostly up to 57.5 µM. The gist of the method:
(§2)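 Luminescence from the ATPlite ATP-monitoring reagent indicates viable cell number; lower signal means cytotoxicity. Cells received compound 16 h after seeding and were exposed for 48 h across five concentrations.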

The next experiment has as its system CAOV3. Described as above. The following applies: Gynecologic cancer cell panel viability, ATPlite luminescence, 48 h; series mostly up to 57.5 µM. The gist of the method: as §2
In a further experiment the test system is CASKI. The description is as above. As to conditions: Gynecologic cancer cell panel viability, ATPlite luminescence, 48 h; series mostly up to 57.5 µM. The gist of the method:
as §2

A further experiment has as its system Es-2. Described as above. As to conditions: Gynecologic cancer cell panel viability, ATPlite luminescence, 48 h; series mostly up to 57.5 µM. The gist of the method:
as §2

The subject of the next experiment is HeLa. The description is as above. The following applies: Gynecologic cancer cell panel viability, ATPlite luminescence, 48 h; series mostly up to 57.5 µM. A digest of the protocol:
as §2

The test system of the next experiment is Hek293T. The experiment is described as above. The following applies: Gynecologic cancer cell panel viability, ATPlite luminescence, 48 h, control line for the selectivity index; series mostly up to 57.5 µM. The gist of the method:
as §2

In a further experiment the test system is JEG-3. Described as above. As to conditions: Gynecologic cancer cell panel viability, ATPlite luminescence, 48 h; series mostly up to 57.5 µM. The gist of the method:
as §2

The next experiment deals with OV90. The description is as above. The following applies: Gynecologic cancer cell panel viability, ATPlite luminescence, 48 h; series mostly up to 57.5 µM. The gist of the method:
as §2

The next experiment deals with PA-1. The description is as above. As to conditions: Gynecologic cancer cell panel viability, ATPlite luminescence, 48 h; series mostly up to 57.5 µM. The gist of the method: as §2
A further experiment relates to SKOV3. The experiment is described as above. As to conditions: Gynecologic cancer cell panel viability, ATPlite luminescence, 48 h; series mostly up to 57.5 µM. The gist of the method:
as §2

In a further experiment the test system is Tov-21-G. The experiment is described as above. As to conditions: Gynecologic cancer cell panel viability, ATPlite luminescence, 48 h; series mostly up to 57.5 µM. A digest of the protocol: as §2
The subject of another experiment is Tov112D. The description is as above. The following applies: Gynecologic cancer cell panel viability, ATPlite luminescence, 48 h; series mostly up to 57.5 µM. The gist of the method: as §2
A further experiment relates to NIH3T3. The experiment is described as follows: qHTS assay to identify novel small-molecules to repurpose for Merkel cell carcinoma treatment (AID 1296009). Also: nearly all actives have a fitted effect of over 60% in size. The following applies: MCC and control cell lines, CellTiter-Glo viability, 72 h; at 44.8 µM (top of the series) unless noted. The gist of the method: as §1
Experiment [1] in a line: Drug repurposing screens with cells derived from glioblastoma tumor samples (AID 1345199). Also: nearly all actives have a fitted effect of over 40% in size. Also: potency is read from the fitted curve at half-maximal effect. The following applies: GBM patient neurospheres viability, ATP luminescence, 48 h. A digest of the protocol: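 Primary testing used CD133+ neurospheres from four GBM patients, seven concentrations, 48 h exposure and ATP-based viability; confirmation added three slower-growing patient lines.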

The mark [2] stands for this setting: at 45.9 µM (top of the series), tumour line B.
The mark [3] stands for this setting: at 45.9 µM (top of the series), tumour line D.
[4] abbreviates: at 46.1 µM (top of the series), tumour line C.

Records with an inconclusive call do not appear. A number with no mark means an inactive call. Calls of active or inactive are those of the source. Calls follow the shape of the dose curve; as a rule, active = well fitted curve in the direction sought with a large enough effect; inconclusive = small, poorly fitted or top-dose-only effect, or another doubt; inactive = no such curve, though single readings can be large; an effect the other way counts as inactive or inconclusive.
% is scaled to controls: 0 for no effect and ±100 for the full control effect.

Turning to `OC[C@H]1O[C@@H](O[C@@H]2[C@@H](CO)O[C@](O)(CO)[C@H]2O)[C@H](O)[C@@H](O)[C@H]1O`, the Potency entry with MCC-13, in the experiment with MCC-26, in the experiment with MKL-1, in the experiment on MKL-2, in the experiment on UISO and in the experiment on WaGa was “inactive” in each case. Besides, the Potency entry with C33A, in the experiment with CAOV3, in the experiment on CASKI, in the experiment on Es-2, in the experiment on HeLa and with Hek293T was “inactive” in each case. Also, the Potency entry with JEG-3, in the experiment with OV90, with PA-1, in the experiment on SKOV3, in the experiment with Tov-21-G and in the experiment on Tov112D was “inactive” in each case.

For `C#CCN(C)Cc1ccccc1`, the Potency entry with MCC-13, in the experiment with MCC-26, in the experiment on MKL-1, in the experiment on MKL-2, with UISO and in the experiment with WaGa was “inactive” throughout. For the same molecule, the Potency result in the experiment with C33A, with CAOV3, in the experiment with CASKI, in the experiment with Es-2, in the experiment on HeLa and in the experiment on Hek293T was “inactive” in each case. The Potency result in the experiment with JEG-3, in the experiment with OV90, with PA-1, in the experiment with SKOV3, with Tov-21-G and with Tov112D was “inactive” throughout.

On to `CC[C@@]1(c2ccccc2)NC(=O)N(C)C1=O`, for which the Potency result in the experiment on MCC-13, in the experiment with MCC-26, in the experiment with MKL-1, with MKL-2, in the experiment with UISO and with WaGa was “inactive” throughout. Besides, the Potency result in the experiment with C33A, with CAOV3, in the experiment on CASKI, in the experiment with Es-2, in the experiment with HeLa and with Hek293T was “inactive” in each case. The Potency entry in the experiment with JEG-3, with OV90, in the experiment on PA-1, in the experiment on SKOV3, in the experiment on Tov-21-G and in the experiment on Tov112D was “inactive” in each case.

For the molecule `COc1ccc2[nH]c(S(=O)Cc3ncc(C)c(OC)c3C)nc2n1` (centres undefined), the Potency entry in the experiment with MCC-13, in the experiment with MCC-26, with MKL-1, with MKL-2, in the experiment with UISO and in the experiment with C33A was “inactive” in each case. Also, the Potency result with CAOV3, in the experiment on CASKI, in the experiment with Es-2, with HeLa, with Hek293T and in the experiment with JEG-3 was “inactive” each time. Moreover, the Potency result in the experiment with OV90, in the experiment with PA-1, in the experiment on SKOV3, in the experiment on Tov-21-G and in the experiment on Tov112D was “inactive” each time. For the same molecule, the molecule was classed as inactive with NIH3T3. The activity, negative = cell killing in experiment [1] (setting [2]) is -28.9%; in experiment [1] (setting [3]), -21.6%. Further, the Potency in experiment [1] (tumour line A) was 11.2 µM (active).

Regarding `Cc1cc(O)cc2c1O[C@](C)(CCC[C@H](C)CCC[C@H](C)CCCC(C)C)CC2`, the Potency entry in the experiment with MCC-13, in the experiment on MCC-26, in the experiment on MKL-1, with MKL-2, in the experiment on UISO and in the experiment with WaGa was “inactive” throughout. The Potency entry in the experiment with C33A, with CASKI, with Es-2, with HeLa, in the experiment on Hek293T and with JEG-3 was “inactive” in each case. Moreover, the Potency result with OV90, in the experiment on PA-1, with SKOV3, in the experiment with Tov-21-G and with Tov112D was “inactive” throughout. Moreover, the result in the experiment on NIH3T3 was inactive. Also, the activity, negative = cell killing in experiment [1] (setting [4]) is -14.5%. The Potency in [1] (tumour line A) is 5.01 µM (active); in [1] (tumour line B), 17.8 µM (active); in experiment [1] (tumour line D), 35.5 µM (active).

With `O=C(O)c1ccccc1-c1ccc(C(F)(F)F)cc1`, the Potency result with MCC-13, in the experiment with MCC-26, in the experiment with MKL-1, in the experiment with MKL-2, in the experiment on UISO and in the experiment on WaGa was “inactive” in each case. Further, the Potency result in the experiment on C33A, in the experiment with CAOV3, with CASKI, with Es-2, in the experiment with HeLa and in the experiment with Hek293T was “inactive” in each case. Moreover, the Potency entry with JEG-3, with OV90, with PA-1, in the experiment with SKOV3, with Tov-21-G and in the experiment with Tov112D was “inactive” in each case. The activity, negative = cell killing in experiment [1] (setting [2]) was -7.48%; in experiment [1] (setting [3]), -6.37%; in experiment [1] (at 46 µM (top of the series), tumour line A), -14.4%; in experiment [1] (setting [4]), 1.99%.

(Values after PubChem BioAssay (NCATS).)
